Most compounds without a hit are left out; they make up all but 1.2% or so of the library.
RGS12 GoLoco inh: blocks human Gai1 binding to RGS12 GoLoco peptide, red readout; P63096; Gai1:RGS12 GoLoco peptide FP, rhodamine, 10 min; Potency, µM (titrated, usually from 61.6 µM), without a hit: at the highest dose activity, negative = inhibition, actives largely listed as inhibitors; 0.44% of 230,000 active; AID 880; active means well fitted inhibition curve with a large enough effect, not every such curve was filed as active; inactive means no such curve, though single readings can be large or run the other way; further: on the % scale 0 is the no-effect control and ±100 the full control effect; nearly all actives have a fitted effect of over 30% in size
Apoferritin bind: candidate novel general anesthetic via apoferritin binding; Potency, µM (doses to about 77.5 µM), inactives show at the highest dose activity change, negative = displacement, actives largely listed as inhibitors; P02791; 0.074% of 350,000 active; apoferritin/1-aminoanthracene competitive binding, fluorescence; AID 485281; further: on the % scale 0 is the no-effect control and ±100 the full control effect; nearly all actives have a fitted effect of over 20% in size
Target sequence (P02791 2-175 limits assumed): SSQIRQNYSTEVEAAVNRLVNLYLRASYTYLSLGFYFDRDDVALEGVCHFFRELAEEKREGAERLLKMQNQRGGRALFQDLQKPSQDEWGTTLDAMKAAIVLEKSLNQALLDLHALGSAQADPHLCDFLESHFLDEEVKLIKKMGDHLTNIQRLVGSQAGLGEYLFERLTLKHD
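Concentration-response curves derived by four-parameter Hill fitting of normalized fluorescence, where compounds displaced 1-AMA from 10 uM horse apoferritin following a brief 10 min room-temperature incubation; propofol titration acted as positive control.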
BRCA1 expr act: activators of BRCA1 expression; MCF7-BRCA1-FFLuc reporter, luminescence, 48 h; response scale: scaled: vehicle 0%, 10 µM genistein 100%; Potency, µM (highest dose often 46.1 µM), for inactives: at the highest dose activation, usual class: activators; 1.1% of 380,000 active; AID 624202; further: nearly all actives have a fitted effect of over 80% in size
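Activators of BRCA1 expression were detected as increased firefly luciferase luminescence in engineered MCF7 cells after 48 h compound incubation. Signals were scaled to genistein 10 microM as full activation.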
ERG Ets-DNA blk: ERG Ets/DNA interaction inhibition; Potency, µM (top dose mostly 76.9 µM), inactives show at the top dose FP activity, negative = inhibition, hits mostly inhibitors; 0.028% of 370,000 active; fluorescence polarization, His-ERG Ets domain / labelled DNA; P11308; active means well fitted inhibition curve with a large enough effect in the polarisation, with a control signal flat; inconclusive means small, poorly fitted or top-dose-only effect, or effect the other way, or a change in a side signal; inactive means no such curve, though single readings can be large or run the other way; the % refers to the polarisation;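 further: polarization taken with two DNA probes labelled with fluorescein and Texas red; % of control where 0% means no effect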
Target sequence (P11308 whole entry, looked up, the tested form may be a part): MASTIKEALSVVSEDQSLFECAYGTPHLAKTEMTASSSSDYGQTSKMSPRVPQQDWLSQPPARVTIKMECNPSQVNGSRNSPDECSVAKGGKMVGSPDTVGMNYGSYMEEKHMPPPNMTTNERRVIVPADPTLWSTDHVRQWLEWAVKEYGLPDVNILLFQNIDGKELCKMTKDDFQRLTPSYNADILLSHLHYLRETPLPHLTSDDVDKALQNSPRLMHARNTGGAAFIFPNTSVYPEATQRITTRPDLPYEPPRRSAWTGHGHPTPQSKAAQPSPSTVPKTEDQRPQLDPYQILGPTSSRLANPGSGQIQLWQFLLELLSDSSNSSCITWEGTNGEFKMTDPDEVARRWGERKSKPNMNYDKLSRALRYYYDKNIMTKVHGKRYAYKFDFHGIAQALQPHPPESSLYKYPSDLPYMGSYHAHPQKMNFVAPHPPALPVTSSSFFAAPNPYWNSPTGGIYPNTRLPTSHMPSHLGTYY
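His-tagged ERG Ets domain (1 uM in the protein solution; 300mM KCl, 50mM Tris-HCl, 1mM EDTA, 1mM DTT, pH 7.5) received compound, then a probe mix of 5 nM fluorescein-DNA and 100nM Texas-615-DNA. Fluorescence polarization was read for both dyes.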
An asterisk follows results filed as active; u = inconclusive; x = no result shown; [ ] = dose if it differs, or a comment. Unless noted, the call rests on the fitted dose curve; in most records, active means well fitted curve in the direction sought with a large enough effect; inconclusive means small, poorly fitted or top-dose-only effect, or another doubt; inactive means no such curve, though single readings can be large; an effect the other way counts as inactive or inconclusive. Potency means the concentration at half of the fitted maximal effect.

SMILES | RGS12 GoLoco inh | Apoferritin bind | BRCA1 expr act | ERG Ets-DNA blk
O=C(CCSCc1ccccc1)Nc1ccc2c(c1)OCCO2 | 4% | u | 37% | 11%
O=C(Cc1ccc(Cl)cc1)N1CCc2ccccc2C1 | x | x | 10µM* | 0%
CCN(Cc1ccccc1)c1ccc(/C=C(\C#N)c2ccccn2)cc1 | x | -10% | 5µM* | 4%
CCOC(=O)Cc1csc(NC(=O)c2cccs2)n1 | -2% | -17% | 34% | -2%
Fc1ccc(CSc2ncnc3c2ncn3C2CCCCO2)cc1 (stereo not given) | x | x | 7.1µM* | -1%
C/C(=N/NC(=O)c1cccs1)c1cccs1 | 14% | -18% | 3.5µM* | -3%
CCCNc1nc(C#N)nc(Nc2ccccc2)n1 | x | -8% | x | x
Cc1ccc(N2NC(=O)/C(=C/c3ccc(-c4ccc(Cl)c(C(=O)O)c4)o3)C2=O)cc1 | -1% | -7% | 5% | 5%
O=C(C[n+]1ccccc1)c1ccc(I)cc1 | x | x | 17% | x
CCOc1ccc(NC(=O)NCc2cccn2C)cc1 | x | -12% | u | 8%
c1ccc(-c2noc(C34CC5CC(CC(C5)C3)C4)n2)cc1 | -15% | u | 78% | 4%
Cc1nn(-c2ccccc2)c(Cl)c1/C=N/NC(=O)c1ccc(CNc2ccccc2)o1 | -1% | -10% | 0% | -5%
COc1ccc(/C=N/Nc2ccc([N+](=O)[O-])cc2)cc1O | x | -11% | 8.9µM* | 12%
COc1cccc([C@@H]2Oc3ccc(Br)cc3C[C@H]2OC(=O)NS(=O)(=O)c2ccc(C)cc2)c1 | 6% | x | x | x
CSc1ccc(-c2nnn(Cc3ccc(C)cc3)n2)cc1 | 1% | -11% | 10µM* | 2%
COc1ccc(/C=N/Nc2ccccn2)cc1OC | 18% | -2% | 10µM* | 5%
CC(C)(C)N1C(=O)[C@H]2[C@H]3[C@H](O)[C@H](O)C/C(=N/NC(=O)OCc4ccccc4)[C@@H]3CC[C@@H]2C1=O | x | -1%[15.3 µM] | x | x
CC(C)NC(=O)c1cccc2c(-c3ccc(F)c(F)c3)coc12 | x | x | 1µM* | x
CC(C)CCNC(=O)C(=O)Nc1ccccc1 | 7% | -14% | 8.9µM* | 1%
C[N+]1(CC#CC(O)(c2ccccc2)c2ccccc2)CCCC1 | -40% | -5% | 3% | 1%
CCCCOc1ccc(C(N)=O)cc1 | x | x | 0% | x
Cc1cccnc1Nc1nc(-c2ccc(O)cc2)cs1 | 5% | u | 4.5µM* | x
N#CC1=C(N)CCC1 | x | x | -9% | x
Cn1c(-c2ccc(C=O)s2)nc2ccccc21 | 1% | 861% | 11µM* | 8%
COc1ccc(-c2cn3cccc(C)c3n2)cc1Br | 1% | -3% | 3.5µM* | 2%
SMILES | RGS12 GoLoco inh | Apoferritin bind | BRCA1 expr act | ERG Ets-DNA blk
CCc1nnc(NC(=O)c2ccc3ncsc3c2)s1 | 7% | -2% | 79% | 3%
CC1CSc2nc3sc4c(c3c(=O)n21)CCCC4 (stereo not given) | -7% | -15% | 92% | 2%
Nc1nc(N2CCN(C(c3ccccc3)c3ccccc3)CC2)n[nH]1 | 9% | -7% | -3% | -4%
O=C(CSc1ncccn1)NCc1cccc(Cl)c1 | -7% | -13% | 11µM* | 8%
CC1CC(C)(C)NC(=S)N1CCCC(=O)Nc1ccc2c(c1)OCCO2 (stereo not given) | 16% | -9% | 13µM* | 2%
O=c1cc(-c2ccc(O)cc2)oc2ccc(O)cc12 | 10% | -2% | 2.8µM* | -2%
CC(C)C[C@H](N)C(=O)N[C@H](C(=O)N[C@H](C(=O)N[C@@H](Cc1ccc(O)cc1)C(=O)N1CCC[C@H]1C(=O)N[C@@H](Cc1c[nH]c2ccccc12)C(=O)N[C@H](C(=O)N[C@@H](CCC(N)=O)C(=O)N[C@@H](CCCN=C(N)N)C(=O)O)[C@@H](C)O)C(C)C)C(C)C | 4% | -16% | x | x
O=C(c1ccc(-c2cccc(C(F)(F)F)c2)o1)N1CCOCC1 | 1% | -14% | 11µM* | 3%
O=C(NCc1ccccn1)Nc1ccc(Br)cc1Cl | x | -10% | 11µM* | 0%
COc1cccc(/C=C/C(=O)OCC(=O)c2ccccc2)c1OC | x | x | 11µM* | -4%
NC(=O)c1ccsc1NC(=O)CSc1ccccc1F | 4% | 1% | 11µM* | x
CCCCSC(=O)Nc1ccccc1 | -4% | 13µM* | 39% | -10%
CCc1noc(-c2ccc(N3CCCCC3)c([N+](=O)[O-])c2)n1 | x | -13% | 7.1µM* | 3%
COc1ccccc1Nc1nc2nonc2[nH]c1=O | 7% | -1% | -26% | 2%
Cc1nn2c(C)c(C(=O)NCc3cccc(Br)c3)cnc2c1-c1ccccc1 | x | -9% | x | 0%
C=C[C@@]1(C)CC(=O)[C@]2(O)[C@@]3(C)[C@H](O)CCC(C)(C)[C@@H]3[C@H](O)[C@H](OC(C)=O)[C@@]2(C)O1 | x | -1% | x | x
CCOc1ccccc1-c1nc(-c2ccc(C)nc2OC)no1 | 15% | -20% | 7.1µM* | 2%
Cc1[nH]c2ccccc2c1/C=C/c1c(C)[nH]c2ccccc12 | x | x | -69% | x
COc1cc2nc(N3CCCN(C)CC3)nc(OC3CCN(C)CC3)c2cc1OC | x | x | 0% | x
COc1ccccc1-c1nn2c(-c3cc(C)[nH]n3)nnc2s1 | x | x | 10% | x
CC1CCCCN1C(=O)c1cc(-c2ccc(Cl)c(Cl)c2)on1 (stereo not given) | 3% | u | 5.6µM* | -2%
O=c1cc(-c2ccccc2Cl)oc2ccc([N+](=O)[O-])c(O)c12 | 6%[88.7 µM] | u | 1% | -3%
O=[N+]([O-])c1ccc(/C=N/Nc2ccccn2)cc1 | x | -6% | 1.4µM* | -2%
c1ccc(CNc2ncnc3c2ncn3C2CCCCO2)cc1 (stereo not given) | -3% | u | 13µM* | x
Oc1ccc(Cl)cc1C1C=C(c2ccc3c(c2)OCO3)NC(c2ccc(Cl)cc2)N1 (stereo not given) | x | x | -5% | x
SMILES | RGS12 GoLoco inh | Apoferritin bind | BRCA1 expr act | ERG Ets-DNA blk
Nc1c(C(=O)Nc2ccccc2)sc2nc(N3CCOCC3)c3c(c12)CCCC3 | x | x | 13µM* | x
CC(C)(C)OC(=O)N/N=C\c1ccc(OC(=O)c2ccco2)cc1 | 3% | -13% | 7.9µM* | -12%
CCN(CC)C(=S)SCC(=O)c1ccc(F)cc1 | -5% | u | 3.2µM* | 0%
CCCCCCCCCCCCC/C=C/[C@@H](O)[C@H](CO)NC(=O)CCCCC | x | -17% | x | x
CN(C)CN1C(=O)S/C(=C2/C(=O)N(CN(C)C)c3ccccc32)C1=O | 7%[14.2 µM] | x | x | x
COCCn1c(=O)c(-c2cccc(C#N)c2)nc2cnc(N3CCOCC3)nc21 | 20µM* | x | x | x
Nc1n[nH]c(-c2ccc(F)cc2)n1 | -1% | -9% | 20% | -4%
CCOc1nc(C)ccc1-c1noc(-c2ccccn2)n1 | 7% | -17% | 35% | 7%
Cc1cccc(NC(=O)COc2ccc(Br)cc2/C=N/O)c1 | -7% | -4% | 4.5µM* | -7%
CN(C)C1C(=O)C(C(N)=O)=C(O)[C@@]2(O)C(=O)C3=C(O)c4c(O)ccc(Cl)c4[C@@H](O)C3C[C@@H]12 (stereo not given in full) | -4% | x | x | x
CN1N/C(=C\c2ccccc2)N=C2C(=O)N(C)C(=O)N=C21 | x | x | -53% | x
CCC1CCCCN1C(=O)c1cc(-c2ccc(Cl)c(Cl)c2)on1 (stereo not given) | -3% | 11% | 11µM* | 0%
CCSC(=O)N1CCN(/[N+]([O-])=N/Oc2ccc([N+](=O)[O-])cc2[N+](=O)[O-])CC1 | x | x | -23% | x
